For 40 compounds, Potency results are on record in PubChem BioAssay (NCATS).

Values without a mark were called inactive. The rule behind the calls is not given here.
Potency is the fitted concentration of half-maximal effect.

The subject of the test is HIV-1 nucleocapsid protein NCp7 (binding to TG oligonucleotide). The experiment in a line: HIV Nucleocapsid (AID 346).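 Note: potency is for inhibitors that block NC binding and lower polarization.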 As to conditions: HIV-1 NC / fluorescein-TGTGTGTG probe, fluorescence polarization. An outline of the steps:
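10 nM TG4xF probe with 100 nM nucleocapsid protein in high-salt Hepes pH 7.5 (250mM NaCl) containing 1uM ZnCl2 and reducing agents. Compound inhibition of binding was read as fluorescein polarization after 1 hr at room temperature.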
In general terms: Polarisation of emitted light reports the rotation of a fluorescent probe.
On to `CN(C)c1ncnc2ccc(-c3cccnc3)cc12`, for which the Potency is > 20 µM.
With `Cc1noc(C)c1C(=O)N1CCC[C@@]2(CCN(Cc3ccc(C#N)cc3)C2)C1` the figure was > 20 µM.
Take `c1ccc(C(c2ccccc2)N2CC3(CCNCC3)C2)cc1`: the Potency was > 20 µM.
With `COc1ccccc1-c1nc(NCCNC(C)=O)c2ccccc2n1` the figure was > 20 µM; with `Clc1ccccc1-c1nc(NCc2cccnc2)c2ccccc2n1`, > 20 µM; with `N#CCCn1c(=O)cnc2cnc(Nc3ccccc3)nc21`, > 20 µM.
As to `O=C(c1ccncc1)N1CCC2(CC1)CN(c1ccncc1)C2`, the Potency is > 20 µM.
In the case of `FC(F)(F)c1ccccc1-c1nccc(NCc2ccccc2)n1` it was > 20 µM; in that of `COc1ccc2[nH]cc(CCNc3ccnc(-c4c(C)noc4C)n3)c2c1`, > 20 µM; in that of `Cc1cccc(CNc2ncnc3ccc(-c4ccccc4C#N)cc23)c1`, > 20 µM.
With `COc1ccc(Oc2ncc3nc(-c4cccs4)c(=O)n(C)c3n2)cc1` the figure was > 20 µM; with `Cc1cccc(CNc2cc(-c3ccccc3C)ncn2)c1`, > 20 µM; with `O=c1c(-c2cc(F)cc(F)c2)nc2cncnc2n1Cc1ccccc1Cl`, > 20 µM.
With `O=c1c(-c2cccs2)nc2cnc(N3CCOCC3)nc2n1Cc1ccc(F)cc1` the figure was > 20 µM; with `COc1ccccc1-c1ccc2ncnc(NCCN3CCOCC3)c2c1`, > 20 µM; with `O=c1c(CCc2ccccc2)nc2cnc(N3CCOCC3)nc2n1Cc1cccs1`, > 20 µM.
Take `O=C(c1cccc(F)c1)N1CCC2(CCCN(Cc3ccccc3)C2)CC1`: the Potency is > 20 µM.
In the case of `CCNc1ncc2nc(C)c(=O)n(CCC#N)c2n1` it was > 20 µM; in that of `CS(=O)(=O)N1CCC2(CCN(c3cccc(-c4ccccc4)c3)CC2)CC1`, > 20 µM; in that of `Cc1noc(C)c1-c1ccc2ncnc(NCc3ccccc3)c2c1`, > 20 µM.
In the case of `COc1ccc(Oc2ncc3nc(-c4ccc(F)cc4)c(=O)n(C[C@H]4CCCO4)c3n2)cc1`, the Potency is > 20 µM.
In the case of `COc1ncc2ncc(=O)n(C3CC3)c2n1` it was > 20 µM.
Regarding `Cc1cnc(CNc2ncnc3ccc(-c4cccc(NS(C)(=O)=O)c4)cc23)cn1`, the Potency is > 20 µM.
Regarding `FC(F)(F)c1ccccc1-c1cc(NCc2ccccc2)ncn1`, the Potency is > 20 µM.
`N#CCCn1c(=O)cnc2cnc(OCc3ccccc3)nc21`: the Potency was > 20 µM.
In the case of `Cc1nc2cnc(Oc3cccc(Cl)c3)nc2n(Cc2ccc(F)cc2)c1=O` it was > 20 µM; in that of `O=C(Oc1ccccc1)N1CCC2(CCCN(c3ccncc3)C2)CC1`, > 20 µM; in that of `COCCn1c(=O)c(-c2cn(C)c3ccccc23)nc2cnc(OCc3ccccc3)nc21`, > 20 µM.
With `COCCn1c(=O)c(-c2cccc(C#N)c2)nc2cnc(OCc3ccccc3)nc21` the figure was > 20 µM; with `COc1cccc(Cn2c(=O)c(-c3cccs3)nc3cnc(Nc4ccccc4)nc32)c1`, > 20 µM; with `Cc1nc2cnc(N3CCOCC3)nc2n(C2CC2)c1=O`, > 20 µM.
Take `O=c1cnc2cnc(OCc3ccccc3)nc2n1Cc1ccc(F)cc1`: the Potency is > 20 µM.
In the case of `COc1ccc(-c2nc3cnc(N4CCOCC4)nc3n(C[C@H]3CCCO3)c2=O)cc1` it was > 20 µM; in that of `COc1ccc(Oc2ncc3ncc(=O)n(Cc4cccc(OC)c4)c3n2)cc1`, > 20 µM; in that of `Cc1ccccc1-c1cncnc1Nc1ccc(F)cc1`, > 20 µM.
Take `CCNc1ncc2nc(-c3ccc(F)cc3)c(=O)n(C[C@H]3CCCO3)c2n1`: the Potency is > 20 µM.
With `O=C(c1cc(C(F)(F)F)cc(C(F)(F)F)c1)N1CCC2(CCN(Cc3ccccc3)CC2)CC1` the figure was > 20 µM.
With `CC(C)CN1CC[C@@]2(CCCN(C(=O)c3csnn3)C2)C1` the figure was > 20 µM.
With `COc1ncc2nc(-c3ccc(Cl)cc3)c(=O)n(CCC#N)c2n1` the figure was > 20 µM.
In the case of `COc1ccc(CNc2ccnc(-c3cccnc3)n2)c(OC)c1`, the Potency is > 20 µM.
